We go through 16 molecules from publication PMC12136788.

In all, about 5,800 sequences were measured (“enrichment r”: median about 0.68, highest 2% from about 11 on). What follows is part of a selection rich in the highest values, with near analogues and random picks from the rest.

T1: UNK ZnF1-6 (called full-length) (human, UniProt Q9C0B0 30-357)
T1 sequence: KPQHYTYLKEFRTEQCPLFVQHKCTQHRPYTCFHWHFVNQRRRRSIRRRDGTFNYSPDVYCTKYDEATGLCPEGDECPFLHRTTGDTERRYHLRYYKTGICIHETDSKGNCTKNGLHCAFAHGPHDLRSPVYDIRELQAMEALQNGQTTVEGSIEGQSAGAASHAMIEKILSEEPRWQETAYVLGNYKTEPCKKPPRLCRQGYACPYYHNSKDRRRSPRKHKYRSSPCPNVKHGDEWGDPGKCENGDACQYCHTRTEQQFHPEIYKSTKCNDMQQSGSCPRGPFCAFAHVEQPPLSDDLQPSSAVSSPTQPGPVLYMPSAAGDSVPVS

B1: chr17:44352837:44352938:+|3pUTR|ENSG00000030582|unk|total|mutant (ssRNA)
RNA: GGGAGUUCUACAGUCCGACGAUCCUGAAGACUCUGCAGCCCUCGGGACCCCACUCGGAGGGUGCCCUCUGCUCAGGCCUCCCCCGCACCUCCCCCUAACCAAAUUCUCCCUGGACCCCAUUCUGAGCUCCCCAUCACCAUGGGCAACAGAGGAUUGAGCAUCA
B2: ENSG00000107863:be:win_1351|CDS|ENSG00000107863|bound_else_gene|NA|bound_elsewhere_windowed (ssRNA)
RNA: GGGAGUUCUACAGUCCGACGAUCGUCCAGAUACGGCAACGCAGUGUGUCCCAAGAAAGACUGGAAGAUUCUGUGCUAAUGAAGUAUUGUCCAAGAAGUGCAUCUCAAGGAGCACUGACGUCUCCAUCUGUUAGUUUUAGUAAUCAACAGAGGAUUGAGCAUCA
B3: chr10:75150949:75151073:+|CDS|ENSG00000156671|unk|FALSE|unique (ssRNA)
RNA: GGGAGUUCUACAGUCCGACGAUCUGUUCGAAGAUUGGACCCAGAAUACUGGAAGACUAUACUGAGUUGUAUAUAUGUUUUUAUAGUAUUUGGAUUUACAUCUUUCAUUAUGGUUAUAGUCCAUGAGCGAGUGCCUGACAUGCACAACAGAGGAUUGAGCAUCA
B4: ENSG00000107863:be:win_4151|CDS|ENSG00000107863|bound_else_gene|NA|bound_elsewhere_windowed (ssRNA)
RNA: GGGAGUUCUACAGUCCGACGAUCAUUCAGCUACUAGUGACUCAACAAAAUCUAAGGGUUCUUGGGGAUCUGGAAAGGAUCAGUAUAGCAGGGAACUGCUUGUGUCCUCCAUCUUUGCAGCUGCUAGUCGCAAGAGGAAGAAGCCAACAGAGGAUUGAGCAUCA
B5: chr2:224001733:224001845:-|CDS|ENSG00000135919|unk|total|mutant (ssRNA)
RNA: GGGAGUUCUACAGUCCGACGAUCGGCCUCUGUGACGCUGCCUUCCAUCUGCUCCCACUUCAAUCCUCUGUCUCUCGAGGAACCCGGCUCCAACACGGGGAUCCAGGUUUUCAAUCAGAUUGUGAAGUCGAGGCCUCAUGACAACAACAGAGGAUUGAGCAUCA
B6: chr12:122341087:122341188:-|CDS|ENSG00000130779|unk|FALSE|bound_elsewhere (ssRNA)
RNA: GGGAGUUCUACAGUCCGACGAUCAGAAUUUGCUGAACUAAAAACACAAAUAGAGAAAAUGAGACUAGAUUACCAACACGAAAUAGAAAAUUUGCAGAAUCAACAAGACUCUGAACGGGCUGCCCAUGCUAAAGAGAUGGAAGCCAACAGAGGAUUGAGCAUCA
B7: chr10:11920118:11920232:-|3pUTR|ENSG00000151461|unk|FALSE|unique (ssRNA)
RNA: GGGAGUUCUACAGUCCGACGAUCGUAGUAUAUUUAGUCGGAGAGCACAUCUGUAUGCGACAACUUGAUUACAUCUUUUUUUCUAGCUAUUUUGCAUUUUUUCUUUUACCAUGUUUCAGUUUCUGCAUGUAGAUUUAAAUAAAACAACAGAGGAUUGAGCAUCA
B8: chr6:152987361:152990084:-|three_prime_utr|ENSG00000112031|control|control|control (ssRNA)
RNA: GGGAGUUCUACAGUCCGACGAUCAGAUUAUCUACUGGAUGAACUUGUACAGUCAUUGAAGGAAUACGCCGAUUAUGAAUCUUUAGUAGAAAUUAUUUCCCAAAAAGUUUAAGUUGAUUUGUUAUUUAUAGACUUUCGUAGCUUCAACAGAGGAUUGAGCAUCA
B9: chr10:62806226:62806343:+|3pUTR|ENSG00000181915|unk|FALSE|unique (ssRNA)
RNA: GGGAGUUCUACAGUCCGACGAUCCUACCCCUUAGUUAAAUAGGGUUUAUUUUCCACUCAUGCCCUUAUGCCUUUUUUUCUUAUAGUUUUUUAACUUAUUGACUGUGCAUGACCCAGUGGUUUGAAUUGUUUUUAGUUCAAGUCCAACAGAGGAUUGAGCAUCA
B10: chr3:68976711:68977116:-|CDS|ENSG00000163378|control|control|control (ssRNA)
RNA: GGGAGUUCUACAGUCCGACGAUCCUUUUUAGGAAUACCAAAGUUUUCAACUUUUUCAGCUUUAGAAUUUGUAAAUAUUUUUGUAGAAUAUCAUAUGACUGUAAUUCCAGAGUGUUCCAACUUGUUUAUGAUAUAUUUGGGUAACAACAGAGGAUUGAGCAUCA
B11: ENSG00000070961:be:win_5751|3pUTR|ENSG00000070961|bound_else_gene|NA|bound_elsewhere_windowed (ssRNA)
RNA: GGGAGUUCUACAGUCCGACGAUCCUAAAAAUUGACCCUAUCAACUGGAGAGCCCACAAGGCAUAGGGAAUAGAGAAAAGGGAAAUGUUUUCAGUUUUCUUUUUUAUUUUGGUUAUGCUUAAAUAUGAAUGUAAUUACCAAAAGCAACAGAGGAUUGAGCAUCA
B12: chr13:52036708:52036809:-|3pUTR|ENSG00000197168|unk|total|mutant (ssRNA)
RNA: GGGAGUUCUACAGUCCGACGAUCGCCGAACUUUUGAAUACCGCCAUUAAUAUUUUUACUUUAAAGUUUCUAUUAAGAAAUCUCCGGCCGGGCAGUCUCAUCACUUUGGGAGGCCAAGGCAGGCAGAUCAUGAGGUCAGGAGUUCAACAGAGGAUUGAGCAUCA
B13: chr21:14371318:14371404:-|3pUTR|ENSG00000155304|msi1_unk|FALSE|overlapping (ssRNA)
RNA: GGGAGUUCUACAGUCCGACGAUCUAUGAAUAACAAUCUGAAGUCUUUUCAUAAAAAAAAUUAAUAAACUUUAGUUGUACAUUUAGCCAGUGUUAUUUGAAGUAUGUAACUUUUAAAAUAUUAAGUGUCUUGUAUGAUUAGAAUCAACAGAGGAUUGAGCAUCA
B14: chr7:107202531:107202632:-|3pUTR|ENSG00000164597|msi1|total|mutant (ssRNA)
RNA: GGGAGUUCUACAGUCCGACGAUCUAUUCUGAGAACUCAUAAAUAAAAUUCAGCCAAGAUUAAUCAAUCAAUCAAUCAAUCAGCCGACGUCAGAGAUAAGCAACUUUUUUUUCCAUUUAUUUGAAAUAAUAUACAAGAAUACCGCAACAGAGGAUUGAGCAUCA
B15: chr20:13714314:13714426:-|3pUTR|ENSG00000089048|unk|FALSE|unique (ssRNA)
RNA: GGGAGUUCUACAGUCCGACGAUCUUUUUCUAGCCAUAAAGGAUGGAAGUCAAGAACUUUUUGUUGUUUAGUCAUGUUAAGUAUAGUUUAUGAAAUUAACUUGUAAAUAAAAGUGUAAAAUAUUUUCAUUAUUUUGUAUAGCACCAACAGAGGAUUGAGCAUCA
B16: chr12:39553730:39553837:-|3pUTR|ENSG00000173208|unk|FALSE|unique (ssRNA)
RNA: GGGAGUUCUACAGUCCGACGAUCGAAGUAUGUUAAGCUAAGCACAGAGAAAAAAAGGCAGCAAGACAUGUUUUAUAAGAUUUUAGCAUUAAGGAAGUAUAUGAUCUGACUUUUCAGAAGAAAAUAAACAAAUGCAUUAUGUAACAACAGAGGAUUGAGCAUCA

The experiment concerns the target T1, UNK ZnF1-6 (called full-length). Nature of the experiment: nsRBNS (natural sequence RNA bind-n-seq); RBNS binding buffer (assumed for nsRBNS): 25 mM Tris pH 7.5, 150 mM KCl, 3 mM MgCl2, 0.01% Triton X-100, 500 ug/ml BSA, 20 U/ml SUPERase-In, 4 C; UNK is unkempt and MSI1 is Musashi-1; names of the RNAs are library labels; protein concentration not given here; high values mean tight binding.
For the molecule B1, the binding signal is 0.732 enrichment R. B2 came in with a binding signal of 4.38 enrichment R. As for B3, the figure is 0.389 enrichment R; as for B4, 0.489 enrichment R; as for B5, 0.666 enrichment R. As for B6, the figure is 8.87 enrichment R. Next, B7: 21.9 enrichment R; B8: 1.84 enrichment R; B9: 15.8 enrichment R.

B10 showed a binding signal of 9.89 enrichment R. As for B11, the figure is 0.412 enrichment R; as for B12, 2.85 enrichment R; as for B13, 1.48 enrichment R. For the molecule B14, the binding signal is 1.94 enrichment R. Turning to B15, the binding signal came out at 62.3 enrichment R. B16 had a binding signal of 0.997 enrichment R.
